Screening results deposited in PubChem by National Center for Advancing Translational Sciences (NCATS).
ELG1 genotoxic: qHTS screen for small molecules that induce genotoxicity in human embryonic kidney (HEK293T) cells expressing luciferase-tagged ELG1; HEK293T ELG1-luciferase reporter, luminescence, 16 h; Potency, µM (top dose mostly 46 µM), for the others: at the top dose activity change, positive = activation, hits mostly activators; hit rate 1.3% among 330,000; AID 504466, 2011; also: % of control where 0% means no effect; nearly all actives have a fitted effect of over 60% in size
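HEK293T cells expressing luciferase-tagged ELG1 were exposed to compound or DMSO vehicle for 16 hr at 37 °C and 5% CO2. Luciferase activity was then measured with ONE-Glo after 30 min at room temperature.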
FLuc counter: qHTS profiling assay for firefly luciferase inhibitor/activator using purifed enzyme and Km concentrations of substrates (counterscreen for miR-21 project); hit rate 6.9% among 360,000; AID 588342, 2011; purified FLuc, Km substrates, luminescence inhibition; Potency, µM (top dose mostly 57.5 µM), for the others: at the highest dose activity change, negative = inhibition, usual class: inhibitors;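 also: plate controls were vehicle for no effect and reference inhibitor for full effect; nearly all actives have a fitted effect of over 55% in size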
Target sequence (P08659 whole entry, looked up): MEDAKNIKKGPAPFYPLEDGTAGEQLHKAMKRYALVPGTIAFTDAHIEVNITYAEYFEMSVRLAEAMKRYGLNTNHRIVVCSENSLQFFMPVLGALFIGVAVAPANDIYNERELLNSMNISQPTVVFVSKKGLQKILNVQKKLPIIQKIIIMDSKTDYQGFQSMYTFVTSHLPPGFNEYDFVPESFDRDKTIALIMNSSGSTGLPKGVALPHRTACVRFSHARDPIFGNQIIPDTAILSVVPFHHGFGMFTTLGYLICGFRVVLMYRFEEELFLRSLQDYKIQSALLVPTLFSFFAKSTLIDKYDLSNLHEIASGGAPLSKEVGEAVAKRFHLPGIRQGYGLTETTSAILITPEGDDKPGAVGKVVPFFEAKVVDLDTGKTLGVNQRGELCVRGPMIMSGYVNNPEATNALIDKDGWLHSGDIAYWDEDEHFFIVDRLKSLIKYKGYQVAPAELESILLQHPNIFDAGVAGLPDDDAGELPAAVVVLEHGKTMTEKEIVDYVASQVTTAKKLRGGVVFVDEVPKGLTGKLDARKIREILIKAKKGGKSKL
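Biochemical qHTS of compounds, final roughly 60 µM downward over six points, against 10 nM purified firefly luciferase using Km concentrations of substrates (10 uM D-luciferin, 10 uM ATP) in Tris acetate pH 7.5 buffer; luminescence output.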
Rab9 promoter act: qHTS Assay for Rab9 Promoter Activators; hit rate 2.8% among 320,000; Potency, µM (series often up to 9.22 µM), for inactives: at the top dose activation, negative = inhibition, actives largely listed as activators; AID 485297, 2010; Huh7 Rab9 promoter-luciferase reporter, luminescence, 24 h; also: % of control where 0% means no effect; nearly all actives have a fitted effect of over 60% in size
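Cells were plated at 1500 per well in reduced-serum medium with 10% FBS and left 2 h. Compound in DMSO was then added for 24 h at 37 °C. Reporter signal was read by luminescence after 10 min with luciferase detection reagent.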
NPC1 prom act: qHTS Assay for NPC1 Promoter Activators; Huh7 NPC1 promoter luciferase reporter, 24 h; Potency, µM (top dose mostly 9.22 µM), without a hit: at the top dose activation, hits mostly activators; hit rate 2.4% among 320,000; also: % of control where 0% means no effect; nearly all actives have a fitted effect of over 60% in size
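Readout is luciferase luminescence, reflecting NPC1 promoter activation in stably transfected Huh7 cells after 24 h compound exposure at 37 °C in reduced-serum medium with 10% FBS.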
SMN2 splice up: qHTS Assay for Enhancers of SMN2 Splice Variant Expression; Potency, µM (series often up to 46.1 µM), for inactives: at the top dose activity change, positive = activation, actives largely listed as activators; hit rate 2.8% among 210,000; HEK293 SMN2-luciferase splicing reporter, luminescence, 30-36 h; AID 1458, 2008; also: % of control where 0% means no effect; nearly all actives have a fitted effect of over 55% in size
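HEK293 cells carry an SMN2 minigene-luciferase reporter in which exon 7 inclusion puts luciferase in frame. Cells were seeded at 2000 cells/well, attached for 10-12 hours, then exposed to compounds for 30-36 hours at 37C before ONE-Glo luminescence.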
Starred values were filed as active, the others as inactive; u = inconclusive; x = no result shown; [ ] = another dose, or the depositor's remark. Hits are enriched below; roughly 7.4% of the tested compounds scored in any of these assays. Calls follow the shape of the dose curve; as a rule, active = well fitted curve in the direction sought with a large enough effect; inconclusive = small, poorly fitted or top-dose-only effect, or another doubt; inactive = no such curve, though single readings can be large; an effect the other way counts as inactive or inconclusive. Potency is read from the fitted curve at half-maximal effect.

SMILES | ELG1 genotoxic | FLuc counter | Rab9 promoter act | NPC1 prom act | SMN2 splice up
COC(=O)c1ccc(N2CCCCC2)c(N)c1 | u | 11µM* | 3.5µM* | u | 22µM*
CCc1nnc(NS(=O)(=O)c2ccc(N/C=C/C(=O)c3ccc(OC)cc3)cc2)s1 | u | 21µM* | -2% | 7% | x
O=C(CCN1C(=O)C2CCCCC2C1=O)Nc1nc2ccc(F)cc2s1 (stereo not given) | u | 0.85µM* | 0.4µM* | 0.63µM* | x
Cc1ccc(C(=O)Nc2ccccc2C(=O)O)cc1NC(=O)COc1c(C)cccc1C | -3% | 13µM* | -5% | -3% | 13%
COc1cccc(C(=O)Nc2cc(NC(=O)c3cccs3)ccc2C)c1OC | -14% | 21µM* | 3% | -2% | x
Cc1c(O)ccc(/C(Cc2ccc3ccccc3n2)=N\N)c1O | 10% | 15µM* | 17% | 19% | x
CC(=O)c1cccc(NC(=O)Nc2csc3c2CCCC3)c1 | -7% | 17µM* | 2% | -1% | x
COc1ccc(/C=N/NC(=O)c2nc(-c3ccccc3)n(-c3ccccc3)n2)c(O)c1 | u | u | -20% | -21% | -108%
O=C(Nc1ccc(N2CCCCCC2)cc1)c1ccc[nH]1 | u | x | 0.4µM* | 1.1µM* | x
CCOC(=O)N1CCC(N2Cc3cccc(C(=O)Nc4ccccc4OC)c3C2=O)CC1 | -10% | -1% | -7% | -4% | x
CC1(c2nnc(Cc3ccccc3)o2)CC(c2ccccc2Br)=NO1 (stereo not given) | 2% | -5% | 1% | 1% | x
Cc1cccc(CNc2cc(-c3ccc(N(C)C)cc3)ncn2)c1 | x | x | x | x | -12%
O=C(Nc1cnc2sccn2c1=O)c1ccccc1Cl | 18µM* | 15µM* | u | 1.6µM* | 23%
COc1ccc(-c2nc(NC3=NCCCCC3)sc2C)cc1 | -3% | u | -4% | 2% | -10%
O=C(c1cccc(S(=O)(=O)NCc2ccccc2)c1)N1CCCC(C(F)(F)F)C1 (stereo not given) | 14% | 6% | -4% | 2% | x
O=c1c2c([N+](=O)[O-])cc([N+](=O)[O-])cc2sn1-c1ccc(Br)cc1 | -1% | 21µM* | -1% | -5% | -4%
Cc1ccc(NC(=O)C2CCCN(c3ncccn3)C2)cc1C (stereo not given) | u | 17µM* | u | u | x
COc1ccccc1/C=C/c1ccc2cccc(O)c2n1 | 21µM* | 4.8µM* | u | u | x
O=C(NC(=S)Nc1ccccc1Cl)c1ccco1 | 4% | 9.5µM* | u | u | x
O=C(c1ccccc1)N1CCSc2sccc2C1=O | -12% | 24µM* | u | u | -14%
O=C(Nc1ccccc1)c1ccc(NC(=O)C2CC2)cc1 | 21µM* | 7.6µM* | 2.8µM* | 1.6µM* | x
COc1ccc(NC(=O)Cn2nc(C)c3c(C)n(-c4ccccc4)nc3c2=O)cc1OC | x | -2% | x | x | x
Cc1cc(C)cc(NC(=O)Nc2ccc(-n3ccc(C(F)(F)F)n3)cc2)c1 | -10% | -11% | 2% | u | x
FC(F)(F)c1cc(-c2ccccc2)nc(N2CCCCCC2)n1 | -1% | 3%[2.3 µM] | -1% | -1% | 7%
C/C(=C\C(=O)c1ccc(C)cc1)Nc1ccc(N2CCOCC2)cc1 | 0% | -1% | 14% | 0% | 9%
SMILES | ELG1 genotoxic | FLuc counter | Rab9 promoter act | NPC1 prom act | SMN2 splice up
COc1cc(/C=N/NC(=O)c2cccs2)ccc1OCc1ccccc1 | 2% | u | 4% | -4% | 9%
CCOC(=O)CCSc1nc(C)c2cc(C)ccc2n1 | 18µM* | 9.5µM* | 22% | 16% | -6%
CC(=O)c1sc(NC(=O)C=C(C)C)nc1C | 18µM* | u | 28% | 19% | 20µM*
CCc1cc2c(=O)c(-c3ccc4c(c3)OCCO4)coc2cc1OS(C)(=O)=O | 7% | 4.8µM* | 3.5µM* | 2.8µM* | 22µM*
O=C(N/N=C/c1cccc2ccccc12)c1cccs1 | u | 2.1µM* | 3.5µM* | 5.6µM* | x
Cc1ccc(CNC(=O)CS(=O)(=O)c2cn(CC(=O)N3CCOCC3)c3ccccc23)cc1 | 0% | 4% | 0% | 5% | x
Cc1c(C(=O)NCc2ccccc2CN2CCCC2)oc2ccc(F)cc12 | -1% | 1% | 0% | 0% | x
Cc1ccc(NC(=O)OCc2cc(-c3ccccc3)on2)cc1 | 15% | u | 19% | 14% | 20%
O=C(Nc1ncccc1O)c1ccc2ccccc2c1 | -7% | 1% | -7% | -3% | x
COC(=O)c1ccccc1NC(=O)c1ccc2c(c1)CC(C)O2 (stereo not given) | 5% | 17µM* | 2.2µM* | 28% | x
Cc1c(O)ccc(-c2[nH]ncc2-c2nc3ccccc3s2)c1O | -8% | 3% | 2% | -2% | 4%
CC(=O)Cc1nsc(NC(=O)c2oc(-c3ccccc3Cl)cc2C)n1 | -1% | u | 4% | -1% | 5%
Cc1ccccc1-c1cc(C(=O)N/N=C/c2cccnc2)c2ccccc2n1 | 2% | -6% | -1% | 0% | x
CCCC(=O)Nc1ccc(-c2csc(NNC(C)=O)n2)cc1 | -1% | -17% | 1% | 0% | x
C/C(=N\NC(=O)c1c(Cl)c(C)nn1C)c1cccc(NC(=O)c2cccc(F)c2)c1 | -17% | 11µM* | 16% | 2% | x
Cc1ccn2c(c1)nc(=S)n2C(=O)c1ccco1 | u | 1.5µM* | 1.6µM* | 4µM* | 18µM*
C=CCn1c(C)nc2c(sc3nc4c(cc32)COC(C)(C)C4)c1=O | u | 11µM* | 2µM* | 1.8µM* | x
COC(=O)CSc1nc2cc(OC)ccc2cc1C#N | 1.5µM* | 9.5µM* | 1.4µM* | 1.4µM* | x
Cc1ccc(S(=O)(=O)Nc2ccc(-c3ccc4nncn4n3)cc2)cc1 | 9% | 9% | -1% | -1% | x
CCN1CCC(N2CCN(c3ccccc3OC)CC2)CC1 | -3% | 5% | 4% | -2% | x
CC(=O)NCCc1nc2cc(NC(=O)c3ccc([N+](=O)[O-])cc3)ccc2n1C | 11% | 15µM* | u | u | x
Brc1ccc(-c2nc(-c3ccccc3)no2)o1 | 8.2µM* | 12µM* | 2.5µM* | 3.5µM* | 18µM*
Cc1nc2sc(-c3ccccc3)nn2c(=O)c1Br | u | 8.5µM* | 2.2µM* | 3.2µM* | 5.6µM*
COc1cc(Cl)ccc1OCc1cc(C(=O)N2C[C@@H]3CCC[C@H]2C3)no1 | 2.9µM* | 9.5µM* | 4µM* | 3.2µM* | x
Cc1ccc2cc(CN(C)C(=O)c3cccc(Cl)c3)c(=O)[nH]c2c1 | x | -8% | x | x | 8%
COc1ccc(CCNC(=O)CCc2ccc(S(=O)(=O)NCC(C)C)cc2)cc1OC | -1% | -2% | 1% | -6% | x
CC(C)CC1NC(=O)N(CC(=O)Nc2ccc(OCc3ccccc3)cc2)C1=O (stereo not given) | 0% | -8% | 0% | 0% | x
CC(C)(C)c1ccc(Oc2ccc(NC(=O)C3CC=CCC3C(=O)O)cc2)cc1 (stereo not given) | -1% | 27µM* | -8% | 2% | 16µM*
